{
  "source": "PubChem BioAssay (NCATS)",
  "key": {"[1]": {"assay": "AP1 Signaling Pathway (AID 357);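 as to all read-outs here: ME-180 reporter cells stimulated with EGF at its EC50 level; % is scaled to controls: 0 for no effect and ±100 for the full control effect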", "how_it_was_run": "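First, ME-180 AP-1-bla cells were cultured overnight at 37 °C in low-serum Opti-MEM. Next, titrated compounds with EC50 EGF were incubated 5 hours. Finally, CCF4 was added for 2.5 hours and the 460/530 nm ratio recorded.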"}, "[2]": {"assay": "NFAT Signaling Pathway (AID 444);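 as to all read-outs here: carbachol stimulus at about its EC50 of 1 µM final; % is scaled to controls: 0 for no effect and ±100 for the full control effect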", "settings": "Jurkat NFAT-bla M1, carbachol, beta-lactamase ratio, 5 h; at 17.2 µM (top of the series) unless noted", "how_it_was_run": "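Read-out: CCF4 FRET ratio (460 nm/530 nm) after 1 h RT dye loading, used for %activity and AC50 from titration series. Cells: Jurkat NFAT-β-lactamase/M1 line, treated with compound plus 1 uM carbachol for 5 h, 37 °C.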"}, "[3]": {"assay": "Stat Signaling Pathway (AID 446);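 as to all read-outs here: ME-180 cervical cancer cells given 40 pM IL-6 alongside compound; SIE-controlled beta-lactamase reporter measured as 460/530 nm FRET emission ratio; % is scaled to controls: 0 for no effect and ±100 for the full control effect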", "how_it_was_run": "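Normalization used AC90 stimulation (300 pM IL-6) and AC90 inhibition (125 nM pan-JAK inhibitor at 40 pM IL-6). The underlying signal is SIE-driven beta-lactamase in ME-180 cells after 5 h IL-6 exposure with compound.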"}, "[4]": {"biological_target": "Glucocorticoid receptor (Homo sapiens) (UniProt P04150)", "sequence (P04150 whole entry, looked up, the tested form may be a part)": "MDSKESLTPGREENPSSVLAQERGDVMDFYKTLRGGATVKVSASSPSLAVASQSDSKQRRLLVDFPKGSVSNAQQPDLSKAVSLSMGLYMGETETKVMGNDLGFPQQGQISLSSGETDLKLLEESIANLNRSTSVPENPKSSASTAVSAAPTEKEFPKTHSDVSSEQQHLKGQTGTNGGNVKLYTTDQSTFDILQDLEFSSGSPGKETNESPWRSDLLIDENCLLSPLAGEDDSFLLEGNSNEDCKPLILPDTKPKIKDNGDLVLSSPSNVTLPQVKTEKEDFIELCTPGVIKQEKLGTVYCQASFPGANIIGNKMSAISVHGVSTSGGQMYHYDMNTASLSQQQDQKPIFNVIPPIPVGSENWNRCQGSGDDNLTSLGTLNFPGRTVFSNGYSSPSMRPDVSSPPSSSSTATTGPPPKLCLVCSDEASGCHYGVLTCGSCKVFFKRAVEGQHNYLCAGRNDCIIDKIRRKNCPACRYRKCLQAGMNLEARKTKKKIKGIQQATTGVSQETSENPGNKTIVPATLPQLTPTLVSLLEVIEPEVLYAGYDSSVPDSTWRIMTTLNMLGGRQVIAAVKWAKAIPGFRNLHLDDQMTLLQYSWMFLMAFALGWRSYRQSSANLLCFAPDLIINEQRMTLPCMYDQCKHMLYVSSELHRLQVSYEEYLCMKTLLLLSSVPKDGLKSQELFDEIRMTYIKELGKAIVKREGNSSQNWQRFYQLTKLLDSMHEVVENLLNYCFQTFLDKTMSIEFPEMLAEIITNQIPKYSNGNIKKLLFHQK", "assay": "GR-GFP Redistribution (AID 450;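 active = compounds whose dose series gives a full or clear partial fitted curve of increased nuclear translocation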; as to all read-outs here: potency is read from the fitted curve at half-maximal effect)", "settings": "U2OS GR-GFP nuclear translocation, laser cytometry, 2 h"}, "[5]": {"biological_target": "Glucocorticoid receptor (Homo sapiens) (UniProt P04150)", "assay": "GR-EFC Redistribution (AID 451; calls by dose curve; as to all read-outs here: potency is read from the fitted curve at half-maximal effect)", "settings": "CHO-K1 GR-EFC translocation, beta-gal luminescence, 2 h", "how_it_was_run": "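Translocation of GR-ED fusion to nuclear EA restores b-gal, read by luminescence after 1 h room-temperature detection. Engineered CHO-K1 biosensor cells, 1,000/well, exposed 2 h at 37 C to titrations up to 46 uM final.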"}, "[6]": {"biological_target": "Mitogen-activated protein kinase 10 (Mus musculus) (UniProt Q61831)", "assay": "JNK3 AlphaScreen Assay (AID 530);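 as to all read-outs here: kinase came from lysate of stimulated human HepG2 cells; signal reports phosphorylation of biotinylated GST-cJun 1-79 at Ser73 with 10 µM ATP; % is scaled to controls: 0 for no effect and ±100 for the full control effect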", "how_it_was_run": "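qHTS titrations with 15 min compound pre-incubation before adding ATP (10 uM final). Read-out: AlphaScreen of Ser73-phosphorylated biotin-GST-cJun using HepG2 lysate JNK3 activated by IL-1β and TNFα.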"}, "[7]": {"biological_target": "3',5'-cyclic-AMP phosphodiesterase 4B (Homo sapiens) (UniProt Q07343)", "sequence (Q07343 whole entry, looked up)": "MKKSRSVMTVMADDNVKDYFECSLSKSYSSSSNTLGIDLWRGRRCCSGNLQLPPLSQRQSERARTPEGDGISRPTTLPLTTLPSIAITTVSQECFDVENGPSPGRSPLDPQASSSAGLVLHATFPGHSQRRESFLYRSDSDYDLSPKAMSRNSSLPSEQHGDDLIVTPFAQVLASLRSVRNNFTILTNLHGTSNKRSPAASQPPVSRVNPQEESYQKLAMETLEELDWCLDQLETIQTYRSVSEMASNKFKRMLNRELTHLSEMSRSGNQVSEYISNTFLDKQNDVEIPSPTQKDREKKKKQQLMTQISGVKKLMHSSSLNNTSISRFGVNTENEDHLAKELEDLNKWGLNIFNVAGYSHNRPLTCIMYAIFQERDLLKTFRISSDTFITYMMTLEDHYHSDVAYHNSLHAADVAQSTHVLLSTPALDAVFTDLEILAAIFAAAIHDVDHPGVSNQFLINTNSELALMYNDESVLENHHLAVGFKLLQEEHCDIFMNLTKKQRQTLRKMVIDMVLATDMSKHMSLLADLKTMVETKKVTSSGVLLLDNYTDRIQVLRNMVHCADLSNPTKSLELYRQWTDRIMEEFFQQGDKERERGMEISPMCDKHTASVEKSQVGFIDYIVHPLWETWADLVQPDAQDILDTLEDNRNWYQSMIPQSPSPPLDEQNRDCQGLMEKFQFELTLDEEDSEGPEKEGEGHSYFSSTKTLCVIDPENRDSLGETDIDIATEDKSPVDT", "assay": "qHTS Assay for Inhibitors of PDE-IV (AID 607; active = well fitted activation curve with a large enough effect in the main read-out, with a control signal flat, not every such curve was filed as active; as to all read-outs here: % of control where 0% means no effect)", "how_it_was_run": "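HEK293 ACTOne cells with CNG channel (1000/well), endogenous PDE4; membrane potential dye, compounds up to 22.9 uM final. Fluorescence Ex 535/Em 590; RO 20-1724 (100 uM final) as reference.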"}, "[8]": {"assay": "qHTS Assay for Lipid Storage Modulators (AID 1519; calls by dose curve)", "settings": "Drosophila S3 cells, BODIPY lipid droplet/cell ratio, laser cytometry, cells loaded with oleic acid; for activity change, negative = inhibition: at 25.7 µM (top of the series)", "how_it_was_run": "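Cells seeded at 5,000 per well were treated with compounds over a concentration series and loaded with oleic acid (400 uM, as added). Lipid droplet fluorescence (488 nm excitation, 500-530 nm channel) was read by laser-scanning cytometry and normalized to 20 uM Triacsin C.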"}, "[9]": {"biological_target": "Ubiquitin carboxyl-terminal hydrolase 1 (Homo sapiens) (UniProt O94782)", "sequence (O94782 whole entry, looked up)": "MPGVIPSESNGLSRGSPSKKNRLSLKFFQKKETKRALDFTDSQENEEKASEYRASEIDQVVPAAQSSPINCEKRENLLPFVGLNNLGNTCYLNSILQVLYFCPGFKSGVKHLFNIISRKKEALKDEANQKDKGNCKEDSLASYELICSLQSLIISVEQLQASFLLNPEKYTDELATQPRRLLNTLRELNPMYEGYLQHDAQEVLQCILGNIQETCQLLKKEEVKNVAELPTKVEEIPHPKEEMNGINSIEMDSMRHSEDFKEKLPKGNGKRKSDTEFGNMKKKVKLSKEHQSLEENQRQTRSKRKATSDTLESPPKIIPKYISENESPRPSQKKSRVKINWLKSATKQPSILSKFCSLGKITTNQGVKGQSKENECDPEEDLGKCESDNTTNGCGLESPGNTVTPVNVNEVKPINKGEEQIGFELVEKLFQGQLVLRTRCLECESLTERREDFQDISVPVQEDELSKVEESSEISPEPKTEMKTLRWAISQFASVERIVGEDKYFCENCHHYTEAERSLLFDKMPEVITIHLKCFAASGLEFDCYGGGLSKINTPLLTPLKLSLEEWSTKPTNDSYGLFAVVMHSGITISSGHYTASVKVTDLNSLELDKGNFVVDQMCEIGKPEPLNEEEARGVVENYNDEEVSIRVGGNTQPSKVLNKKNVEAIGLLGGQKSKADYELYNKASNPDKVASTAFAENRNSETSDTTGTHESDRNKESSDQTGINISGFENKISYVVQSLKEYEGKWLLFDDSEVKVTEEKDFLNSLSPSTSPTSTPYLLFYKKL", "assay": "Inhibitors of USP1/UAF1: Pilot qHTS (AID 504865; active = well fitted inhibition curve with a large enough effect;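 also: rhodamine fluorescence freed from ubiquitin-rhodamine substrate followed over time; top concentration of the series differs between compounds; % is scaled to controls: 0 for no effect and ±100 for the full control effect; nearly all actives have a fitted effect of over 35% in size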)", "how_it_was_run": "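USP1/UAF1 complex (1nM) preincubated with compound 15 min at room temperature, then Ub-Rho substrate (150nM final) added. Fluorescence read kinetically at 480/540 nm, 6 reads every 60 seconds. Buffer: 50mM HEPES pH 7.8, 0.5mM EDTA, 0.1 mg/ml BSA, 1mM TCEP, 0.01% Tween-20.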"}, "[10]": {"settings": "measured here: cell count channel max response"}, "[11]": {"settings": "measured here: lipid channel max response"}},
  "note": "Records with an inconclusive call do not appear. The source made the active and inactive calls. Unless noted, calls follow the shape of the dose curve; as a rule, active = well fitted curve in either direction with a large enough effect (not every such curve was filed as active); inconclusive = small, poorly fitted or top-dose-only effect, or another doubt; inactive = flat fitted curve, though single readings scatter.",
  "data": [
    {"smiles": "C=C1CC23C[C@H]4[C@@H]5[C@@]6(C)C[C@H](OC(=O)c7ccccc7)[C@@H](OC(C)=O)[C@]57[C@@H]2[C@@H](OC(C)=O)[C@H]1[C@@H](O)[C@H]3[C@H]7N4C6", "values": [
      {"measurement": "outcome", "setting": "[1]", "value": "inactive"},
      {"measurement": "activity change, negative = inhibition", "setting": "[2]", "value": "-10.3% (inactive)"},
      {"measurement": "outcome", "setting": "[3]", "value": "inactive"},
      {"measurement": "Potency", "setting": "[4]", "value": "> 20.6 µM (inactive)"},
      {"measurement": "Potency", "setting": "[5]", "value": "> 20.6 µM (inactive)"},
      {"measurement": "Potency", "setting": "[6]", "value": "inactive"},
      {"measurement": "outcome", "setting": "[7]", "value": "inactive"},
      {"measurement": "activity change, negative = inhibition", "setting": "[8]", "value": "-1.43% (inactive)"},
      {"measurement": "max response", "setting": "[8]; [10]", "value": -3.09, "unit": "%"},
      {"measurement": "max response", "setting": "[8]; [11]", "value": -1.64, "unit": "%"}
    ]},
    {"smiles": "CC(=O)OCC(=O)[C@@]1(OC(C)=O)[C@H](C)C[C@H]2[C@@H]3C[C@H](F)C4=CC(=O)C=C[C@@]4(C)[C@]3(F)[C@H](O)C[C@@]21C", "values": [
      {"measurement": "outcome", "setting": "[1]", "value": "inactive"},
      {"measurement": "activity change, negative = inhibition", "setting": "[2]", "value": "4% (inactive)"},
      {"measurement": "outcome", "setting": "[3]", "value": "inactive"},
      {"measurement": "Potency", "setting": "[4]", "value": "0.00203 µM (active)"},
      {"measurement": "Potency", "setting": "[5]", "value": "0.0775 µM (active)"},
      {"measurement": "Potency", "setting": "[6]", "value": "inactive"},
      {"measurement": "outcome", "setting": "[7]", "value": "inactive"},
      {"measurement": "activity change, negative = inhibition", "setting": "[8]", "value": "-2.11% (inactive)"},
      {"measurement": "max response", "setting": "[8]; [10]", "value": -15.4, "unit": "%"},
      {"measurement": "max response", "setting": "[8]; [11]", "value": -17.2, "unit": "%"},
      {"measurement": "Potency", "setting": "[9]", "value": "inactive"}
    ]},
    {"smiles": "CN1CCCN=C1/C=C\\c1cccs1", "values": [
      {"measurement": "outcome", "setting": "[1]", "value": "inactive"},
      {"measurement": "activity change, negative = inhibition", "setting": "[2]", "value": "-25.3% (inactive)"},
      {"measurement": "outcome", "setting": "[3]", "value": "inactive"},
      {"measurement": "Potency", "setting": "[4]", "value": "> 20.6 µM (inactive)"},
      {"measurement": "Potency", "setting": "[5]", "value": "> 20.6 µM (inactive)"},
      {"measurement": "Potency", "setting": "[6]", "value": "inactive"},
      {"measurement": "outcome", "setting": "[7]", "value": "inactive"},
      {"measurement": "activity change, negative = inhibition", "setting": "[8]", "value": "0.765% (inactive)"},
      {"measurement": "max response", "setting": "[8]; [10]", "value": -6.05, "unit": "%"},
      {"measurement": "max response", "setting": "[8]; [11]", "value": -6.06, "unit": "%"}
    ]},
    {"smiles": "CC(C)(CO)[C@H](O)C(=O)NCCCO", "values": [
      {"measurement": "outcome", "setting": "[1]", "value": "inactive"},
      {"measurement": "activity change, negative = inhibition", "setting": "[2]", "value": "9.07% (inactive)"},
      {"measurement": "outcome", "setting": "[3]", "value": "inactive"},
      {"measurement": "Potency", "setting": "[6]", "value": "inactive"},
      {"measurement": "outcome", "setting": "[7]", "value": "inactive"},
      {"measurement": "activity change, negative = inhibition", "setting": "[8]", "value": "-3.05% (inactive)"},
      {"measurement": "max response", "setting": "[8]; [10]", "value": -6.65, "unit": "%"},
      {"measurement": "max response", "setting": "[8]; [11]", "value": -8.62, "unit": "%"},
      {"measurement": "Potency", "setting": "[9]", "value": "inactive"}
    ]}
  ]
}
